The supplement of paper PMC4466140

Target: AgAbp1
Assay: SPOT peptide array binding signal intensity (averaged, normalized) (arbitrary units (background-subtracted, floor 0; scale differs between SH3 domains)); higher = stronger binding of the SH3 domain to the peptide
Protocol: (§1)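 GST-tagged SH3 domains from S. cerevisiae (Sc), A. gossypii (Ag), C. albicans (Ca) and S. pombe (Sp) were incubated at 10 ug/ml overnight at 4 C on cellulose SPOT membranes carrying 292 synthetic 15-mer peptides mined from the S. cerevisiae proteome (cysteines replaced by serines). Binding was detected with anti-GST antibody, HRP secondary and chemiluminescence, quantified with Genespotter, and reported as normalized spot intensities averaged over biological replicates.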

Binder | SPOT peptide array binding signal intensity
HGKRRAPLLLAKLDV | 19

Target: AgBbc1
Assay: as above
Protocol: as §1

Binder | SPOT peptide array binding signal intensity
HGKRRAPLLLAKLDV | 2

Target: AgBem1-D1
Assay: as above
Protocol: as §1

Binder | SPOT peptide array binding signal intensity
HGKRRAPLLLAKLDV | 26

Target: AgBzz1-D1
Assay: as above
Protocol: as §1

Binder | SPOT peptide array binding signal intensity
HGKRRAPLLLAKLDV | 82

Target: AgBzz1-D2
Assay: as above
Protocol: as §1

Binder | SPOT peptide array binding signal intensity
HGKRRAPLLLAKLDV | 34.5

Target: AgCyk3
Assay: as above
Protocol: as §1

Binder | SPOT peptide array binding signal intensity
HGKRRAPLLLAKLDV | 7

Target: AgFus1
Assay: as above
Protocol: as §1

Binder | SPOT peptide array binding signal intensity
HGKRRAPLLLAKLDV | 93

Target: AgHof1
Assay: as above
Protocol: as §1

Binder | SPOT peptide array binding signal intensity
HGKRRAPLLLAKLDV | 13.5

Target: AgHse1
Assay: as above
Protocol: as §1

Binder | SPOT peptide array binding signal intensity
HGKRRAPLLLAKLDV | 145

Target: AgLsb1
Assay: as above
Protocol: as §1

Binder | SPOT peptide array binding signal intensity
HGKRRAPLLLAKLDV | ≤ 0

Target: AgLsb4
Assay: as above
Protocol: as §1

Binder | SPOT peptide array binding signal intensity
HGKRRAPLLLAKLDV | 29.5

Target: AgMyo5
Assay: as above
Protocol: as §1

Binder | SPOT peptide array binding signal intensity
HGKRRAPLLLAKLDV | 3

Target: AgNbp2
Assay: as above
Protocol: as §1

Binder | SPOT peptide array binding signal intensity
HGKRRAPLLLAKLDV | 58

Target: AgRvs167
Assay: as above
Protocol: as §1

Binder | SPOT peptide array binding signal intensity
HGKRRAPLLLAKLDV | 6.67

Target: AgSho1
Assay: as above
Protocol: as §1

Binder | SPOT peptide array binding signal intensity
HGKRRAPLLLAKLDV | 6

Target: AgSla1-D1-D2
Assay: as above
Protocol: as §1

Binder | SPOT peptide array binding signal intensity
HGKRRAPLLLAKLDV | 94.5

Target: AgSla1-D3
Assay: as above
Protocol: as §1

Binder | SPOT peptide array binding signal intensity
HGKRRAPLLLAKLDV | 20

Target: CaAbp1-D1
Assay: as above
Protocol: as §1

Binder | SPOT peptide array binding signal intensity
HGKRRAPLLLAKLDV | 499

Target: CaAbp1-D2
Assay: as above
Protocol: as §1

Binder | SPOT peptide array binding signal intensity
HGKRRAPLLLAKLDV | 238

Target: CaBbc1
Assay: as above
Protocol: as §1

Binder | SPOT peptide array binding signal intensity
HGKRRAPLLLAKLDV | 57.8

Target: CaBem1-D1
Assay: as above
Protocol: as §1

Binder | SPOT peptide array binding signal intensity
HGKRRAPLLLAKLDV | 44

Target: CaBzz1-D1
Assay: as above
Protocol: as §1

Binder | SPOT peptide array binding signal intensity
HGKRRAPLLLAKLDV | 94

Target: CaBzz1-D2
Assay: as above
Protocol: as §1

Binder | SPOT peptide array binding signal intensity
HGKRRAPLLLAKLDV | 51.8

Target: CaCyk3
Assay: as above
Protocol: as §1

Binder | SPOT peptide array binding signal intensity
HGKRRAPLLLAKLDV | 37

Target: CaFus1
Assay: as above
Protocol: as §1

Binder | SPOT peptide array binding signal intensity
HGKRRAPLLLAKLDV | 312

Target: CaHof1
Assay: as above
Protocol: as §1

Binder | SPOT peptide array binding signal intensity
HGKRRAPLLLAKLDV | ≤ 0

Target: CaHse1
Assay: as above
Protocol: as §1

Binder | SPOT peptide array binding signal intensity
HGKRRAPLLLAKLDV | 7.75

Target: CaLsb1
Assay: as above
Protocol: as §1

Binder | SPOT peptide array binding signal intensity
HGKRRAPLLLAKLDV | 0.25

Target: CaLsb4
Assay: as above
Protocol: as §1

Binder | SPOT peptide array binding signal intensity
HGKRRAPLLLAKLDV | 26

Target: CaMyo5
Assay: as above
Protocol: as §1

Binder | SPOT peptide array binding signal intensity
HGKRRAPLLLAKLDV | 4

Target: CaNbp2
Assay: as above
Protocol: as §1

Binder | SPOT peptide array binding signal intensity
HGKRRAPLLLAKLDV | 1060

Target: CaRvs167
Assay: as above
Protocol: as §1

Binder | SPOT peptide array binding signal intensity
HGKRRAPLLLAKLDV | 7.67

Target: CaRvs167-3
Assay: as above
Protocol: as §1

Binder | SPOT peptide array binding signal intensity
HGKRRAPLLLAKLDV | 17.5

Target: CaSho1
Assay: as above
Protocol: as §1

Binder | SPOT peptide array binding signal intensity
HGKRRAPLLLAKLDV | 95

Target: CaSla1-D1-D2
Assay: as above
Protocol: as §1

Binder | SPOT peptide array binding signal intensity
HGKRRAPLLLAKLDV | 122

Target: CaSla1-D3
Assay: as above
Protocol: as §1

Binder | SPOT peptide array binding signal intensity
HGKRRAPLLLAKLDV | 8.75

Target: ScAbp1
Assay: as above
Protocol: as §1

Binder | SPOT peptide array binding signal intensity
HGKRRAPLLLAKLDV | 50

Target: ScBbc1
Assay: as above
Protocol: as §1

Binder | SPOT peptide array binding signal intensity
HGKRRAPLLLAKLDV | 12.2

Target: ScBem1-D1
Assay: as above
Protocol: as §1

Binder | SPOT peptide array binding signal intensity
HGKRRAPLLLAKLDV | 30

Target: ScBzz1-D1
Assay: as above
Protocol: as §1

Binder | SPOT peptide array binding signal intensity
HGKRRAPLLLAKLDV | 21.5

Target: ScBzz1-D2
Assay: as above
Protocol: as §1

Binder | SPOT peptide array binding signal intensity
HGKRRAPLLLAKLDV | 27

Target: ScCyk3
Assay: as above
Protocol: as §1

Binder | SPOT peptide array binding signal intensity
HGKRRAPLLLAKLDV | 102

Target: ScFus1
Assay: as above
Protocol: as §1

Binder | SPOT peptide array binding signal intensity
HGKRRAPLLLAKLDV | 136

Target: ScHof1
Assay: as above
Protocol: as §1

Binder | SPOT peptide array binding signal intensity
HGKRRAPLLLAKLDV | 0.5

Target: ScHse1
Assay: as above
Protocol: as §1

Binder | SPOT peptide array binding signal intensity
HGKRRAPLLLAKLDV | 732

Target: ScLsb1
Assay: as above
Protocol: as §1

Binder | SPOT peptide array binding signal intensity
HGKRRAPLLLAKLDV | ≤ 0

Target: ScLsb2
Assay: as above
Protocol: as §1

Binder | SPOT peptide array binding signal intensity
HGKRRAPLLLAKLDV | ≤ 0

Target: ScLsb3
Assay: as above
Protocol: as §1

Binder | SPOT peptide array binding signal intensity
HGKRRAPLLLAKLDV | 16.5

Target: ScLsb4
Assay: as above
Protocol: as §1

Binder | SPOT peptide array binding signal intensity
HGKRRAPLLLAKLDV | ≤ 0

Target: ScMyo3
Assay: as above
Protocol: as §1

Binder | SPOT peptide array binding signal intensity
HGKRRAPLLLAKLDV | 1

Target: ScMyo5
Assay: as above
Protocol: as §1

Binder | SPOT peptide array binding signal intensity
HGKRRAPLLLAKLDV | 5.5

Target: ScNbp2
Assay: as above
Protocol: as §1

Binder | SPOT peptide array binding signal intensity
HGKRRAPLLLAKLDV | 210

Target: ScPex13
Assay: as above
Protocol: as §1

Binder | SPOT peptide array binding signal intensity
HGKRRAPLLLAKLDV | ≤ 0

Target: ScRvs167
Assay: as above
Protocol: as §1

Binder | SPOT peptide array binding signal intensity
HGKRRAPLLLAKLDV | 11.3

Target: ScSho1
Assay: as above
Protocol: as §1

Binder | SPOT peptide array binding signal intensity
HGKRRAPLLLAKLDV | 186

Target: ScSla1-D1-D2
Assay: as above
Protocol: as §1

Binder | SPOT peptide array binding signal intensity
HGKRRAPLLLAKLDV | 126

Target: ScSla1-D3
Assay: as above
Protocol: as §1

Binder | SPOT peptide array binding signal intensity
HGKRRAPLLLAKLDV | 20.5

Target: SpAbp1-D1
Assay: as above
Protocol: as §1

Binder | SPOT peptide array binding signal intensity
HGKRRAPLLLAKLDV | 55

Target: SpBbc1
Assay: as above
Protocol: as §1

Binder | SPOT peptide array binding signal intensity
HGKRRAPLLLAKLDV | 0.5

Target: SpBzz1-D1
Assay: as above
Protocol: as §1

Binder | SPOT peptide array binding signal intensity
HGKRRAPLLLAKLDV | 204

Target: SpBzz1-D2
Assay: as above
Protocol: as §1

Binder | SPOT peptide array binding signal intensity
HGKRRAPLLLAKLDV | ≤ 0

Target: SpCyk3
Assay: as above
Protocol: as §1

Binder | SPOT peptide array binding signal intensity
HGKRRAPLLLAKLDV | 18

Target: SpHof1
Assay: as above
Protocol: as §1

Binder | SPOT peptide array binding signal intensity
HGKRRAPLLLAKLDV | 31.2

Target: SpHof1-2
Assay: as above
Protocol: as §1

Binder | SPOT peptide array binding signal intensity
HGKRRAPLLLAKLDV | 4.25

Target: SpHof1-3
Assay: as above
Protocol: as §1

Binder | SPOT peptide array binding signal intensity
HGKRRAPLLLAKLDV | 242

Target: SpHse1
Assay: as above
Protocol: as §1

Binder | SPOT peptide array binding signal intensity
HGKRRAPLLLAKLDV | 235

Target: SpLsb1
Assay: as above
Protocol: as §1

Binder | SPOT peptide array binding signal intensity
HGKRRAPLLLAKLDV | ≤ 0

Target: SpLsb4
Assay: as above
Protocol: as §1

Binder | SPOT peptide array binding signal intensity
HGKRRAPLLLAKLDV | 21.5

Target: SpMyo1
Assay: as above
Protocol: as §1

Binder | SPOT peptide array binding signal intensity
HGKRRAPLLLAKLDV | 2

Target: SpNbp2
Assay: as above
Protocol: as §1

Binder | SPOT peptide array binding signal intensity
HGKRRAPLLLAKLDV | 63.5

Target: SpPex13
Assay: as above
Protocol: as §1

Binder | SPOT peptide array binding signal intensity
HGKRRAPLLLAKLDV | 10

Target: SpRvs167
Assay: as above
Protocol: as §1

Binder | SPOT peptide array binding signal intensity
HGKRRAPLLLAKLDV | ≤ 0

Target: SpSla1-D1-D2
Assay: as above
Protocol: as §1

Binder | SPOT peptide array binding signal intensity
HGKRRAPLLLAKLDV | ≤ 0

Target: SpSla1-D3
Assay: as above
Protocol: as §1

Binder | SPOT peptide array binding signal intensity
HGKRRAPLLLAKLDV | 2
